# The supplement of paper PMC10338343
# ± gives the standard deviation.
# Test system: MILI (PIWIL2) piRISC loaded with piRNA #1 (26 nt)
# Assay: pre-steady-state target cleavage rate (min^-1); guide: piRNA #1 5'p-UGAGGUAGUAGGUUGUAUAGUAUCCA; MIWI and MILI are mouse PIWI proteins and EfPiwi is from a freshwater sponge; tags in brackets are library labels; higher = faster piRNA-guided slicing of the target
# Conditions: auxiliary factor: 500 nM mouse GTSF1
# Method in brief: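 Cleave-'n-Seq reactions paired 0.1 nM transcribed, DNA-blocked target RNA library with 1 nM active affinity-purified piRISC holding one synthetic guide, plus or minus 500 nM GTSF1 partner protein, in HEPES–potassium acetate buffer at 33 °C for 0–8 or 0–960 min. After sequencing of uncleaved targets and normalisation to depth and weakly complementary targets, the pre-steady-state cleavage rate was taken from a burst-and-steady-state fit. Three trials were pooled, and k3 was capped at 0.0001 min^-1.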
row,Sequence,pre-steady-state target cleavage rate
1,GGAGACCUAUGAUAUCAACCUAGUACCUGA,< 0.0001
2,GGAGACCUAACUAUACAAGCAACUACCUCA,0.00654 ± 0.0041
3,GGAGACCUAUCUUUACAACCUACUUCCUCA,0.0374 ± 0.0094
4,GGAGACCUAUGAUAUGUUGCUACUACCUUA,< 0.0001
5,GGAGACCUUAGUAUACAACCUACUACCACA,0.101 ± 0.013
6,GGAGACGAUACUAUACAACCUAGAUCCUCA,0.00708 ± 0.0033
7,GGAGUGGAUACUAUACAACCAUCUACCUCA,0.00432 ± 0.0024
8,GGAGACCUAUCUAUACAACCUACUGACCUCA,0.066 ± 0.012
9,GGAGACCUAACUAAACUACCUACUACCUCA,0.0594 ± 0.017
10,GGAGAGGAUUCUAUACAUCCUACUACCUCA,0.263 ± 0.013
11,GGAGACCUAUGAUUUCAACCUACAACCUCA,0.00341 ± 0.0021
12,GGAGACCUAUGAUAUCACCUACUACCUCA,0.00625 ± 0.0026
13,GGAGACCUAACUAUACAAUCUACUACCUCA,0.0713 ± 0.012
14,GGAGACCUAACUAUACUACCUACUAGCUCA,0.0708 ± 0.021
15,GGAGACCAUACUAAACAACCAACUACCUCA,0.00724 ± 0.003
16,GGAGACCUUCUAUACAACCUACUACCUCA,0.0879 ± 0.016
17,GGAGACCUAAGUAUACAACCUACUACCACA,0.0885 ± 0.012
18,GGAGACCUAACUUUAGAACCUACUACCUCA,0.129 ± 0.023
19,GGAGACCUAUGUAUAUAACCUACUACCUCA,0.0579 ± 0.0076
20,GGAGACCUAUCUAUACAACCUUCUUCCUCA,0.00365 ± 0.0029
21,GGAGACCUUACUAAAGAACCUACUACCUCA,0.105 ± 0.011
22,GGAGACCUAUGAUUACAACCUUCUACCUCA,0.00235 ± 0.0023
23,GGAGACCUUUCUAUACAACCUACUAGCUCA,0.0622 ± 0.013
24,GGAGACCUAUCUAUACAACCUACCACCUCA,0.0927 ± 0.018
